Records with an inconclusive call do not appear. A call without a number means that no potency is given here. Calls of active or inactive are those of the source. The call rests on the fitted dose curve; in most records, active means well fitted inhibition curve with a large enough effect; inconclusive means small, poorly fitted or top-dose-only effect; inactive means flat fitted curve, though single readings scatter.
What was measured:
Assay in all cases: qHTS profiling for inhibitors of Plasmodium falciparum proliferation (AID 504749); further: nearly all actives have a fitted effect of over 60% in size
[1] = tested on: 3D7; conditions: P. falciparum in erythrocytes, SYBR Green DNA, 72 h; series mostly up to 12.8 µM
How it was run: (§1)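 P. falciparum-infected erythrocytes (0.3% parasitemia, 2.5% hematocrit) incubated with compound 72 h at 37 C, 5% CO2. Parasite DNA detected by SYBR Green after lysis, overnight at room temperature; normalised to 0.29 uM artemisinin and DMSO.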

[2] = tested on: AS120; conditions: P. falciparum in erythrocytes, SYBR Green DNA, 72 h; series mostly up to 28.7 µM
How it was run: as §1

[3] = tested on: ATS189; conditions: P. falciparum in erythrocytes, SYBR Green DNA, 72 h; series mostly up to 12.8 µM
How it was run: as §1

[4] = tested on: CP185; conditions: P. falciparum in erythrocytes, SYBR Green DNA, 72 h; series mostly up to 12.8 µM
How it was run: as §1

[5] = tested on: CP191; conditions: P. falciparum in erythrocytes, SYBR Green DNA, 72 h; series mostly up to 12.8 µM
How it was run: as §1

[6] = tested on: CP194; conditions: P. falciparum in erythrocytes, SYBR Green DNA, 72 h; series mostly up to 12.8 µM
How it was run: as §1

[7] = tested on: CP201; conditions: P. falciparum in erythrocytes, SYBR Green DNA, 72 h; series mostly up to 12.8 µM
How it was run: as §1

[8] = tested on: CP237; conditions: P. falciparum in erythrocytes, SYBR Green DNA, 72 h; series mostly up to 12.8 µM
How it was run: as §1

[9] = tested on: CP238; conditions: P. falciparum in erythrocytes, SYBR Green DNA, 72 h; series mostly up to 12.8 µM
How it was run: as §1

[10] = tested on: CP247; conditions: P. falciparum in erythrocytes, SYBR Green DNA, 72 h; series mostly up to 12.8 µM
How it was run: as §1

[11] = tested on: CP286; conditions: P. falciparum in erythrocytes, SYBR Green DNA, 72 h; series mostly up to 12.8 µM
How it was run: as §1

[12] = tested on: CP291; conditions: P. falciparum in erythrocytes, SYBR Green DNA, 72 h; series mostly up to 12.8 µM
How it was run: as §1

[13] = tested on: CP305; conditions: P. falciparum in erythrocytes, SYBR Green DNA, 72 h; series mostly up to 12.8 µM
How it was run: as §1

[14] = tested on: DIV30; conditions: P. falciparum in erythrocytes, SYBR Green DNA, 72 h; series mostly up to 12.8 µM
How it was run: as §1

[15] = tested on: Dd2; conditions: P. falciparum in erythrocytes, SYBR Green DNA, 72 h; series mostly up to 12.8 µM
How it was run: as §1

[16] = tested on: HB3; conditions: P. falciparum in erythrocytes, SYBR Green DNA, 72 h; series mostly up to 12.8 µM
How it was run: as §1

[17] = tested on: P94_40; conditions: P. falciparum in erythrocytes, SYBR Green DNA, 72 h; series mostly up to 12.8 µM
How it was run: as §1

[18] = tested on: PC49; conditions: P. falciparum in erythrocytes, SYBR Green DNA, 72 h; series mostly up to 12.8 µM
How it was run: as §1

[19] = tested on: TAB109; conditions: P. falciparum in erythrocytes, SYBR Green DNA, 72 h; series mostly up to 12.8 µM
How it was run: as §1

[20] = tested on: TAB113; conditions: P. falciparum in erythrocytes, SYBR Green DNA, 72 h; series mostly up to 12.8 µM
How it was run: as §1
Potency means the concentration at half of the fitted maximal effect.

Q: How did the Potency [1] turn out when `Cc1cc(/C=C\c2ccc3cc(N(C)C)ccc3[n+]2C)c(C)n1-c1ccccc1` was run?
A: 891 nM (active)

Q: And the Potency [2]?
A: 3160 nM (active)

Q: And the Potency [3]?
A: 3160 nM (active)

Q: And the Potency [4]?
A: 1580 nM (active)

Q: What about the Potency [5] of the same molecule?
A: 1410 nM (active)

Q: And the Potency [6]?
A: 2870 nM (active)

Q: And the Potency [7]?
A: 3220 nM (active)

Q: What about the Potency [8] of the same molecule?
A: 562 nM (active)

Q: What about the Potency [9] of the same molecule?
A: 1580 nM (active)

Q: What about the Potency [10] of the same molecule?
A: 3550 nM (active)

Q: And the Potency [11]?
A: 355 nM (active)

Q: And the Potency [12]?
A: 3610 nM (active)

Q: What about the Potency [13] of the same molecule?
A: 2560 nM (active)

Q: And the Potency [14]?
A: 2560 nM (active)

Q: What about the Potency [15] of the same molecule?
A: 398 nM (active)

Q: And the Potency [16]?
A: 2820 nM (active)

Q: What about the Potency [17] of the same molecule?
A: 1000 nM (active)

Q: And the Potency [18]?
A: 3160 nM (active)

Q: What about the Potency [19] of the same molecule?
A: 1410 nM (active)

Q: And the Potency [20]?
A: 1780 nM (active)

Q: For `O=C(Cc1cccs1)NC1C(=O)N2C(C(=O)[O-])=C(C[n+]3ccccc3)CSC12` (stereo not given), which Potency [1] is on record?
A: inactive

Q: And the Potency [2]?
A: inactive

Q: And the Potency [3]?
A: inactive

Q: What about the Potency [4] of the same molecule?
A: inactive

Q: And the Potency [5]?
A: inactive

Q: And the Potency [6]?
A: inactive

Q: And the Potency [7]?
A: inactive

Q: And the Potency [8]?
A: inactive

Q: What about the Potency [9] of the same molecule?
A: inactive

Q: And the Potency [10]?
A: inactive

Q: And the Potency [11]?
A: inactive

Q: What about the Potency [12] of the same molecule?
A: inactive

Q: What about the Potency [13] of the same molecule?
A: inactive

Q: And the Potency [14]?
A: inactive

Q: What about the Potency [15] of the same molecule?
A: inactive

Q: What about the Potency [16] of the same molecule?
A: inactive

Q: And the Potency [17]?
A: inactive

Q: What about the Potency [18] of the same molecule?
A: inactive

Q: And the Potency [19]?
A: inactive

Q: What about the Potency [20] of the same molecule?
A: inactive

Q: How did the Potency [1] turn out when `CC(C)N1CCN(c2ccc(OC[C@@H]3CO[C@@](Cn4cncn4)(c4ccc(Cl)cc4Cl)O3)cc2)CC1` was run?
A: inactive

Q: And the Potency [2]?
A: inactive

Q: And the Potency [3]?
A: inactive

Q: What about the Potency [4] of the same molecule?
A: inactive

Q: What about the Potency [5] of the same molecule?
A: inactive

Q: What about the Potency [6] of the same molecule?
A: inactive

Q: What about the Potency [7] of the same molecule?
A: inactive

Q: And the Potency [8]?
A: inactive

Q: And the Potency [9]?
A: inactive

Q: What about the Potency [10] of the same molecule?
A: inactive

Q: What about the Potency [11] of the same molecule?
A: inactive

Q: What about the Potency [12] of the same molecule?
A: inactive

Q: What about the Potency [13] of the same molecule?
A: inactive

Q: What about the Potency [14] of the same molecule?
A: inactive

Q: What about the Potency [15] of the same molecule?
A: inactive

Q: What about the Potency [16] of the same molecule?
A: inactive

Q: And the Potency [17]?
A: inactive

Q: What about the Potency [18] of the same molecule?
A: inactive

Q: What about the Potency [19] of the same molecule?
A: inactive

Q: And the Potency [20]?
A: inactive
